Measured values reported in the supplement of paper PMC9492666.
Structures can show the parent of a compound that is named as a salt.

Columns and labels:
[1] = test system: HCC1937; test: relative cell viability, compound alone, vs DMSO (fraction of DMSO control); higher = less growth inhibition; conditions: 72 h
[2] = test system: MDA-MB-231; test: as above; conditions: 72 h
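Further: viability read out with the CCK-8 kit in 96-well plates, screening a set of 303 compounds acting on lipid metabolism targets.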

| Structure (SMILES) | relative cell viability [1] | relative cell viability [2] |
| --- | --- | --- |
| CC[C@H](C)C(=O)O[C@H]1CCC=C2C=C[C@H](C)[C@H](CC[C@@H]3C[C@@H](O)CC(=O)O3)[C@H]21 [Mevastatin] | 0.819 | 0.548 |
| N[C@@H](Cc1c[nH]cn1)C(=O)O [histidine] | 1.05 | 1.03 |
| CCCc1cc(-c2nc(-c3ccc(NS(C)(=O)=O)cc3)cs2)ccn1 | 0.669 | 0.926 |
| O=C(Nc1cccnc1)N1CCC(Cc2cccc(Oc3ccc(C(F)(F)F)cn3)c2)CC1 | 1.14 | 1.01 |
| COC(=O)/C=C/c1cccc(N(Cc2ccc(-c3ccc(N(C)C)cc3)cc2)C(=O)C2CCCCC2)c1 [Fexaramine] | 0.805 | 0.924 |
| O=P(O)(O)OC(CO)CO [β-Glycerol phosphate disodium salt pentahydrate] | 0.636 | 0.874 |
| O=C(CN1CCN(C(=O)c2ccco2)CC1)Nc1cc(C(F)(F)F)ccc1Cl | 0.767 | 0.892 |
| CN1c2ccccc2C(=O)Nc2cnc(Nc3ccc(N4CCC(O)CC4)cc3)nc21 | 0.384 | 0.55 |
| CC(c1cc2ccccc2s1)N(O)C(N)=O (centres undefined) [Zileuton] | 1.21 | 0.906 |
| COc1ccc(-c2c[nH]c3nccc(-c4ccsc4)c23)c(OC)c1 | 0.993 | 0.935 |
| CC(=O)Oc1cc(C(F)(F)F)ccc1C(=O)O [Triflusal] | 1.1 | 0.982 |
| O=C(NCCS(=O)(=O)c1ccc(C(F)(F)F)cn1)c1ccc(Cl)cc1 | 0.749 | 0.901 |
| O=C(O)Cn1nnc(-c2cc(N3CCC(Oc4cc(F)ccc4Br)CC3)no2)n1 | 0.842 | 0.882 |
| CCC(C)(Oc1ccc(C2(c3ccc(OC(C)(CC)C(=O)O)cc3)CCCCC2)cc1)C(=O)O (centres undefined) [Clinofibrate] | 0.901 | 0.846 |
| O=C(/C=C/c1ccc(/C=C/C(=O)Nc2ccc(C3=NCCN3)cc2)cc1)Nc1ccc(C2=NCCN2)cc1 | 0.772 | 0.765 |
| CC(C)OC(=O)CCC/C=C\C[C@@H]1[C@@H](CC[C@@H](O)CCc2ccccc2)[C@H](O)C[C@@H]1O [Latanoprost] | 1.43 | 0.88 |
| CC(C)(Oc1ccc(C(=O)c2ccc(Cl)cc2)cc1)C(=O)O [Fenofibric acid] | 0.686 | 0.842 |
| CC(C)c1c(C(=O)Nc2ccccc2)c(-c2ccccc2)c(-c2ccc(F)cc2)n1CC[C@@H](O)C[C@@H](O)CC(=O)O [Atorvastatin Calcium] | 0.657 | 0.569 |
| c1cc(-c2cnn3cc(-c4ccc(OCCN5CCCCC5)cc4)cnc23)ccn1 [Dorsomorphin] | 0.216 | 0.383 |
| OC[C@H]1O[C@@H](Oc2cc(O)cc(/C=C/c3ccc(O)cc3)c2)[C@H](O)[C@@H](O)[C@@H]1O [Polydatin] | 1.07 | 0.871 |
| O=C(O)CC[C@H](O)C(=O)O [L-2-Hydroxyglutaric acid disodium] | 1.04 | 1 |

| Structure (SMILES) | relative cell viability [1] | relative cell viability [2] |
| --- | --- | --- |
| COc1cc(N(C)C)cc(CN(C)CCc2ccc([N+](=O)[O-])cc2)c1O [CDC25 Phosphatase Inhibitor I] | 0.966 | 0.976 |
| Cn1nc(C(=O)N(Cc2ccccc2)Cc2ccc(C(=O)O)cc2)c2c1-c1cc(Cl)ccc1OC2 [Nidufexor] | 0.937 | 0.932 |
| C[C@H](CCOc1cccc(CC(=O)O)c1)N(Cc1cccc(C(F)(F)F)c1Cl)CC(c1ccccc1)c1ccccc1 | 0.632 | 0.841 |
| CCC(CC)CC1(C(=O)Nc2ccccc2SC(=O)C(C)C)CCCCC1 [Dalcetrapib] | 1.35 | 1.06 |
| O=C1/C(=C/c2cccs2)CC/C1=C\c1cccs1 | 0.766 | 0.84 |
| CN1CCN(c2ccc(/C=C(\C#N)c3ccccc3Br)cc2)CC1 [DG172 (dihydrochloride)] | 0.933 | 0.965 |
| CC(=O)c1c(C)cc2cccc(O)c2c1O [Nepodin] | 0.75 | 0.797 |
| Cc1cc(C)c(S(=O)(=O)N(CCc2cccc(Br)c2)Cc2ccc(-c3cccc(S(C)(=O)=O)c3)cc2)c(C)c1 | 0.708 | 0.862 |
| COc1cc([C@@H]2Oc3c(O)cc([C@H]4Oc5cc(O)cc(O)c5C(=O)[C@@H]4O)cc3[C@H]2CO)ccc1O [Silychristin] | 1.04 | 1.02 |
| CN(C)C(=N)NC(=N)N [Metformin] | 0.646 | 0.93 |
| CC1(N)CCN(c2cnc(-c3cccc(Cl)c3Cl)c(N)n2)CC1 [SHP099 hydrochloride] | 0.768 | 1.02 |
| CN(CCOc1ccc(CC2SC(=O)NC2=O)cc1)c1ccccn1 (centres undefined) [Rosiglitazone] | 1.43 | 0.969 |
| O=C(c1ccc(-c2nc3ccc(F)cc3o2)cc1)N1CCN(C(=O)C2(O)CC2)CC1 | 0.831 | 0.918 |
| O=C(O)CCCc1cc2cc(Cl)ccc2n1S(=O)(=O)c1ccc2ncsc2c1 [Lanifibranor] | 0.754 | 1.07 |
| CN(C(=O)n1cnc(-c2ccc[n+]([O-])c2)c1)C1CCCCC1 | 0.65 | 0.934 |
| CC(C)(C)N1C(=O)C(Nc2ccc(N3CCCCC3)cc2)=C(c2ccccc2)S1(=O)=O | 1.15 | 0.947 |
| CCCc1c(-c2ccccc2)[nH]n(-c2ccccn2)c1=O [APX-115 free base] | 0.838 | 0.835 |
| O=S(=O)(Nc1ccc(C(O)(C(F)(F)F)C(F)(F)F)cc1)c1cccs1 | 1.1 | 1.03 |
| CC(C)(Oc1ccc(CCNC(=O)c2ccc(Cl)cc2)cc1)C(=O)O [Bezafibrate] | 0.628 | 0.823 |
| O=C(O)C(O)Cc1ccc(O)c(O)c1 (centres undefined) [Sodium Danshensu] | 0.718 | 0.818 |
| NC(=O)c1cnccn1 [Pyrazinamide] | 0.654 | 0.841 |

| Structure (SMILES) | relative cell viability [1] | relative cell viability [2] |
| --- | --- | --- |
| COc1cc(N2CCN(C)CC2)ccc1Nc1ncc2c(n1)N(C1CCC1)C(=O)N(c1c(C)cccc1C)C2 | 0.817 | 0.767 |
| Cc1ccc(Oc2nc3cc(-c4ccc(-c5ccccc5)cc4)c(Cl)cc3[nH]2)cc1C(=O)O | 0.95 | 0.92 |
| Oc1ccc(/C=C/c2cc(O)cc(O)c2)cc1 [Resveratrol] | 0.67 | 0.755 |
| C=C[C@H]1CN2CC[C@H]1C[C@@H]2[C@@H](O)c1ccnc2ccc(OC)cc12 [Quinidine sulfate] | 0.803 | 1.02 |
| COc1ccc(-c2coc3cc(O)cc(O)c3c2=O)cc1 [Biochanin A] | 0.813 | 0.729 |
| COc1ccc(-c2cc(=O)c3c(O)c(OC)c(O)cc3o2)cc1OC [Eupatilin] | 0.622 | 0.739 |
| COc1ccc2c(=O)c(-c3ccccc3)coc2c1 [7-Methoxyisoflavone] | 0.594 | 0.859 |
| CC(C)C1=CC2=CC[C@@H]3[C@](C)(CCC[C@@]3(C)C(=O)O)[C@H]2CC1 [Abietic Acid] | 1.02 | 1.07 |
| Cc1ccc(/C=C2\SC(=S)N(CCCCCC(=O)Nc3ccc(C(=O)O)c(O)c3)C2=O)cc1 | 1.07 | 0.914 |
| C[C@]12C=CC(=O)N[C@@H]1CC[C@@H]1[C@@H]2CC[C@]2(C)[C@@H](C(=O)Nc3cc(C(F)(F)F)ccc3C(F)(F)F)CC[C@@H]12 [Dutasteride] | 0.798 | 0.777 |
| CCCCCCCCCCCCC/C=C/[C@@H](O)[C@@H](N)CO | 0.331 | 0.792 |
| C[N+](C)(C)CC(O)CC(=O)[O-] (stereo not drawn) [L(-)-Carnitine] | 0.738 | 0.876 |
| O=C(O)Cc1cccc(OCCCN(Cc2cccc(C(F)(F)F)c2Cl)CC(c2ccccc2)c2ccccc2)c1 | 0.78 | 1.11 |
| O=C(O)c1cc2c(Cl)c(N3CCN(S(=O)(=O)c4c(Cl)cccc4Cl)CC3)ccc2o1 [Vonafexor] | 1.16 | 1.16 |
| CN1CCN(C(=O)C2C(C(=O)O)[C@H]3CC[C@@H]2O3)CC1 (some centres undefined) | 0.568 | 0.616 |
| CCC(=O)O[C@]1(C(=O)CCl)[C@@H](C)C[C@H]2[C@@H]3C[C@H](F)C4=CC(=O)C=C[C@]4(C)[C@@]3(F)[C@@H](O)C[C@@]21C [Halobetasol Propionate] | 1.12 | 1.13 |
| c1cc(-c2cnn3cc(-c4ccc(OCCN5CCCCC5)cc4)cnc23)ccn1 [Dorsomorphin dihydrochloride] | 0.138 | 0.301 |
| CC(C)=CCC[C@](C)(O)[C@H]1CC[C@]2(C)[C@@H]1[C@H](O)C[C@@H]1[C@@]3(C)CC[C@H](O)C(C)(C)[C@@H]3[C@@H](O)C[C@]12C [(20S)-Protopanaxatriol] | 1.24 | 1 |
| CCCCCCCCCCOc1ccc(C(=O)Nc2cc(C(=O)NCCCC)ccc2SC)cc1 | 1.02 | 1.06 |
| CN(C)C(=O)Nc1cccc(-c2ccc(N(C)C)cc2)c1 [Atglistatin] | 0.661 | 0.83 |
